# Data published in PubChem BioAssay.
# The source made the active and inactive calls.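 Rule for the calls, unless noted: active = NADPH fluorescence slope more negative than the mean of all samples by about 3 SD, 99.7% confidence; inactive = the rest.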
# Key:
# [1] = inhibitors of TNFa-induced NFkB p65 translocation, primary screen, imaging, HUVEC, MLSMR starter and 10KST1 sets (AID 438;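 active = inhibition above 20% together with a positive visual image hit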;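 note: compound added about 3h40 before a 20 min TNFalpha stimulation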;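 for inhibition: signal is the nuclear over cytoplasmic p65 intensity ratio per well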); conditions: HUVEC TNFa-induced p65 nuclear translocation; cell count: measured here: nuclei count (cytotoxicity indicator), at 2.08 µM; inhibition: at 2 µM, stronger effect = higher value, 0% TNFa-plus-vehicle, 100% no-TNFa wells
# [2] = inhibitors of mutant huntingtin aggregation, primary screen, imaging, exon1htt(103Q)mCFP cells, high-content imaging (AID 483;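 active = visual image review flags a hit and inhibition of aggregation exceeds 20%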;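 note: compound exposure lasted 3 days before fixation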;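 for nuclei count: percent of the per-plate median nuclei count of sample wells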); conditions: exon1htt(103Q)mCFP cell line, aggregate imaging, at 2 µM; inhibition of aggregation: stronger effect = higher value; nuclei count: measured here: cell count, toxicity
# [3] = inhibitors of E-selectin induction by TNFa, primary screen, imaging, HUVEC, immunofluorescence, MLSMR starter and 10KST1 sets (AID 487;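 active = visually confirmed hit in the image check and inhibition above 20%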;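 for inhibition: signal is fraction of cell area covered by stained E-selectin grains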;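 for nuclei count: 100% = median nuclei count of all wells on the same plate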); conditions: HUVEC TNFalpha-induced E-selectin immunofluorescence imaging, at 2 µM; inhibition: stronger effect = higher value; nuclei count: measured here: cell number, toxicity
# [4] = biological target: Voltage-gated potassium channel subunit beta-2 (Rattus norvegicus) (UniProt P62483); assay: KvBeta enzyme negative modulators, primary screen, biochemical, NADPH fluorescence (AID 622;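 active = fluorescence slope higher than the sample average by over 3 SD, cut at about -0.22 in these data, passing the limit was not always enough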;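 note: slope of raw intensity against log time taken from 70 to 1610 s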); conditions: recombinant KvBeta, 4-cyanobenzaldehyde reduction, at 10 µM, stronger effect = higher value
# Chain of Voltage-gated potassium channel subunit beta-2 (Rattus norvegicus) (P62483 whole entry, looked up): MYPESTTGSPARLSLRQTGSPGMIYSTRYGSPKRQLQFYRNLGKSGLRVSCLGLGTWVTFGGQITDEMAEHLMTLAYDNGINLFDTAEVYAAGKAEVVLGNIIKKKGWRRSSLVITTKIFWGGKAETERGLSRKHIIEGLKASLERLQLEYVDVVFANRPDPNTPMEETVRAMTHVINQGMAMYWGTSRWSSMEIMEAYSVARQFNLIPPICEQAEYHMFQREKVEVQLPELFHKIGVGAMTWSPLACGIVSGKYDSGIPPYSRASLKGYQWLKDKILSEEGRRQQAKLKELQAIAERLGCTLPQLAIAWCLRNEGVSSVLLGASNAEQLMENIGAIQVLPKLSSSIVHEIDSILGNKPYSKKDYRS
# [5] = biological target: Voltage-gated potassium channel subunit beta-2 (Rattus norvegicus) (UniProt P62483); assay: KvBeta positive modulators, primary screen, biochemical, NADPH fluorescence (AID 623); conditions: Recombinant KvBeta, NADPH fluorescence decrease slope, 10 min; at 10 µM; stronger effect = lower value;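 note: fluorescence intensity change per second fitted from 20 to 320 s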
# [6] = biological target: Alpha-2C adrenergic receptor (Homo sapiens) (UniProt P18825); assay: modulators of alpha2C/GIRK thallium flux, primary screen, cell-based, HEK293 alpha2C/GIRK1/2 (AID 624;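 active = fluorescence slope after compound addition differing from the mean of all screened samples at 99.7% confidence, in either direction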;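 note: slope of fluorescence ratio to pre-addition baseline per second over 15 to 24 s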); conditions: thallium flux BTC fluorescence, at 10 µM, actives lie on both sides
# Chain of Alpha-2C adrenergic receptor (Homo sapiens) (P18825 whole entry, looked up): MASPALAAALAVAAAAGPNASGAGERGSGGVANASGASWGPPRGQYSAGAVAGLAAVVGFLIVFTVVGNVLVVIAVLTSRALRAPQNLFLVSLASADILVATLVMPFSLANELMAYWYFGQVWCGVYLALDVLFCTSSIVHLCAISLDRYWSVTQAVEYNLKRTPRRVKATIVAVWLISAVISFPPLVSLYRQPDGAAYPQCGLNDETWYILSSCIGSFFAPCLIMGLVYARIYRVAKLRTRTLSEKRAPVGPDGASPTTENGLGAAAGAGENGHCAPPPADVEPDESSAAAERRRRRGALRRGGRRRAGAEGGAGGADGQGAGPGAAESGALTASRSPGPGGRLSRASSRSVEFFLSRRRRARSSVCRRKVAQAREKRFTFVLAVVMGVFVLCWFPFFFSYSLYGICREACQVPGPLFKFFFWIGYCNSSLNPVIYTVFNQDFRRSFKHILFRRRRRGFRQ
# [7] = inhibitors of Sendai virus-induced IRF3 signaling, primary screen, TLR/RLR signaling modifier project, cell-based, Sendai virus stimulus, luciferase, 10K MLSCN set (AID 602276;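 active = inhibition at or above 50% at 10 µM; inactive = inhibition below 50%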;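 note: firefly luciferase from ISG56 promoter only with Renilla not read in this screen; 0% = Sendai virus plus DMSO and 100% = medium plus DMSO without virus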); conditions: HEK293 RL24 IRF3 luciferase reporter, at 10 µM, stronger effect = higher value
# [8] = inhibitors of poly I:C-induced TLR3 signaling, primary screen, cell-based, poly I:C stimulus, luciferase, 10K MLSCN set (AID 602277;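 active = inhibition of the reporter signal at or above 50%; inactive = inhibition below 50%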); conditions: HEK293-TLR3 RL24 IRF3 luciferase reporter, at 10 µM, stronger effect = higher value
Compound,cell count [1],inhibition [1],inhibition of aggregation [2],nuclei count [2] [%],inhibition [3],nuclei count [3] [%],fluorescence slope [4],NADPH fluorescence slope [5],slope [6],inhibition [7],inhibition [8]
Cc1cccc(-c2nnn(CC/C(N)=N/O)n2)c1,321,-4.8% (inactive),-1.8% (inactive),84.2,25.6% (inactive),90.5,-0.496 (inactive),-2.1e-05 (inactive),0.00549 (inactive),2.73% (inactive),-10.7% (inactive)
C/C(N)=C(/C#N)C(=O)CSc1nnc(Nc2cccc(C)c2)s1,451,2.9% (inactive),5.1% (inactive),101,-79.4% (inactive),130,-0.492 (inactive),-3.5e-05 (inactive),0.00453 (inactive),-7.88% (inactive),-32.1% (inactive)
O=C(CCn1cccc1)N1CCc2ccccc21,281,6.5% (inactive),-5.2% (inactive),108,-12% (inactive),106,-0.554 (inactive),2e-05 (inactive),0.00578 (inactive),-13.2% (inactive),-44.8% (inactive)
COc1cc(C(=O)Nc2nc(-c3cccs3)cs2)cc(OC)c1OC,475,-4.8% (inactive),-20.4% (inactive),98.7,-18.4% (inactive),106,-0.507 (inactive),-6.5e-06 (inactive),0.00722 (inactive),-6.01% (inactive),-12% (inactive)
O=C(CC(=O)c1cc(Cl)ccc1O)c1ccccc1,435,3.8% (inactive),-1.9% (inactive),99.3,-68.1% (inactive),126,-0.41 (inactive),2.8e-05 (inactive),0.00798 (inactive),-30.5% (inactive),-67.7% (inactive)
CC1(C)CC(=O)C(C#N)=C(NCCCO)C1,471,5% (inactive),-2.8% (inactive),98.2,42.4% (inactive),109,-0.536 (inactive),-3.8e-05 (inactive),0.00419 (inactive),11.1% (inactive),9.83% (inactive)
COc1ccc(OC)c(NC(=O)CCN2CCC(C)CC2)c1,446,-6.2% (inactive),15.7% (inactive),101,-120% (inactive),220,-0.59 (inactive),-3.6e-05 (inactive),0.00565 (inactive),-15.8% (inactive),-0.553% (inactive)
Cc1ccc(C)c(NS(=O)(=O)c2ccc(NC(=O)c3ccco3)cc2)c1,476,13.3% (inactive),4.7% (inactive),111,-15.1% (inactive),109,-0.335 (inactive),-3.2e-05 (inactive),0.00608 (inactive),0.316% (inactive),11.1% (inactive)
COc1ccc(C(c2nnnn2C2CCCC2)N2CCC(C)CC2)c(OC)c1 (centres undefined),584,-7.1% (inactive),-6.5% (inactive),102,-5.7% (inactive),109,-0.571 (inactive),1.2e-05 (inactive),0.005 (inactive),2.52% (inactive),3.27% (inactive)
CC1CCC(NC(=O)Cn2ncc3ccccc32)CC1 (centres undefined),728,-3.7% (inactive),-13.1% (inactive),118,-59.2% (inactive),106,-0.577 (inactive),-4.8e-05 (inactive),0.00746 (inactive),-43.1% (inactive),-111% (inactive)
O=C(Nn1cnnc1)c1cc2c(s1)CCCC2,346,-3.4% (inactive),-5.7% (inactive),108,-41.7% (inactive),112,-0.411 (inactive),-4.9e-05 (inactive),0.00357 (inactive),-4.21% (inactive),7.24% (inactive)
Cc1nnc(SCC(=O)Nc2c(Cl)cccc2Cl)[nH]c1=O,598,1.1% (inactive),17.6% (inactive),87,17.8% (inactive),103,-0.553 (inactive),-4.3e-05 (inactive),0.00796 (inactive),8.99% (inactive),41.1% (inactive)
Cc1ccc(C)c(N2CCN(S(=O)(=O)c3ccc4c(c3)OCCO4)CC2)c1,521,-2.6% (inactive),-13.4% (inactive),134,-136% (inactive),209,-0.64 (inactive),3.2e-05 (inactive),0.00722 (inactive),10.2% (inactive),16.3% (inactive)
O=C(Cn1c(=O)n(CC2CCCO2)c(=O)c2ccccc21)c1ccccc1 (centres undefined),361,4.4% (inactive),1.4% (inactive),103,4.5% (inactive),111,-0.51 (inactive),-3.9e-05 (inactive),0.00589 (inactive),10.8% (inactive),16.3% (inactive)
